Measurements as given in PubChem BioAssay (NCATS).
Inconclusive results are not listed. Unless noted, the call rests on the fitted dose curve; in most records, active means well fitted curve in either direction with a large enough effect (not every such curve was filed as active); inconclusive means small, poorly fitted or top-dose-only effect, or another doubt; inactive means flat fitted curve, though single readings scatter.

Columns and labels:
[1] = AP1 Signaling Pathway (AID 357); conditions: ME-180 AP-1-bla reporter, EGF-induced, beta-lactamase ratio, 5 h; at 17.2 µM (top of the series) unless noted;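 further: ME-180 reporter cells stimulated with EGF at its EC50 level; on the % scale 0 is the no-effect control and ±100 the full control effect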
In short: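 A ratiometric CCF4 readout (405 nm excitation; 460 and 530 nm emission) quantified AP-1-driven beta-lactamase in ME-180 cells after 5 h with compound and EC50 EGF; AC50 values were derived for activators and inhibitors.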

[2] = NFAT Signaling Pathway (AID 444); conditions: Jurkat NFAT-bla M1, carbachol, beta-lactamase ratio, 5 h; at 17.2 µM (top of the series) unless noted;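 further: carbachol stimulus at about its EC50 of 1 µM final; on the % scale 0 is the no-effect control and ±100 the full control effect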
In short: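 Jurkat cells with NFAT-driven β-lactamase reporter and co-expressed M1 receptor, stimulated with carbachol (final 1 uM, ~EC50), compound titration, 5 h at 37 °C. CCF4 loaded 1 h at RT; 460/530 nm ratio gave %activity and AC50.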

[3] = Stat Signaling Pathway (AID 446); conditions: ME-180 (cervical carcinoma) SIE beta-lactamase reporter, IL-6 stimulated, 5 h; at 17.2 µM (top of the series) unless noted;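 further: ME-180 cervical cancer cells given 40 pM IL-6 alongside compound; SIE-controlled beta-lactamase reporter measured as 460/530 nm FRET emission ratio; on the % scale 0 is the no-effect control and ±100 the full control effect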
In short: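 FRET read-out (405 nm excitation, 460/530 nm emission) of a beta-lactamase reporter under a STAT-inducible element in ME-180 cervical carcinoma cells. Cells with compound receive 40 pM IL-6 for 5 h. Values are normalised to AC90 stimulation and AC90 JAK-inhibitor controls.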

[4] = molecular target: Glucocorticoid receptor (Homo sapiens) (UniProt P04150); experiment: GR-GFP Redistribution (AID 450;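 active means compounds whose dose series gives a full or clear partial fitted curve of increased nuclear translocation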; further: potency means the concentration at half of the fitted maximal effect)
Glucocorticoid receptor (Homo sapiens), sequence (P04150 whole entry, looked up): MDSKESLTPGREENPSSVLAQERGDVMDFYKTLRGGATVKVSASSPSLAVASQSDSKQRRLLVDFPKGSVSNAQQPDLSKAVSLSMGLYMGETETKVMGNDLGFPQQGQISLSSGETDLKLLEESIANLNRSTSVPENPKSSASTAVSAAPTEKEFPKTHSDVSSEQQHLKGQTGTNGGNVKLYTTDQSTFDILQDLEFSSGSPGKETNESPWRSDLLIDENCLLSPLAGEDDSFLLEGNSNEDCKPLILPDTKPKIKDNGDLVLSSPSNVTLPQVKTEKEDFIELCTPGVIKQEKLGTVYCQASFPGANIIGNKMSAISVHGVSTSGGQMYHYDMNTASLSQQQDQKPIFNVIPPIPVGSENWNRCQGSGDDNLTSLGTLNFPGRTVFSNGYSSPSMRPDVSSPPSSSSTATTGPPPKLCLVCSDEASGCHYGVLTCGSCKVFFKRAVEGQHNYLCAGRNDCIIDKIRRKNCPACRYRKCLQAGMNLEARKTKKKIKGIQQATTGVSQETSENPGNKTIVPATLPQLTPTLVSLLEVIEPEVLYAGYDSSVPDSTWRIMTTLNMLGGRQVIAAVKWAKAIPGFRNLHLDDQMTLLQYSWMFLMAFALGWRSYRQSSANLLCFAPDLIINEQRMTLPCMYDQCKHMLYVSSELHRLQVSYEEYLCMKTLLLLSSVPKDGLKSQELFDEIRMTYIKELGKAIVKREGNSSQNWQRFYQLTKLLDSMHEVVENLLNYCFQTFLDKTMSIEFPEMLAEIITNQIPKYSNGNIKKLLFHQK

O=C(c1nsnc1-c1ccccc1O)N1CCCCC1
inactive: activity change, negative = inhibition [1] 12.2% | activity change, negative = inhibition [2] 6.47% | activity, negative = inhibition [3] -2.4% | Potency [4] > 20.6 µM

O=C(C1CC1(c1ccccc1)c1ccccc1)N1CCOCC1 (stereo not given)
inactive: activity change, negative = inhibition [1] -9.16% | activity change, negative = inhibition [2] 10.4% | activity, negative = inhibition [3] 0.797% | Potency [4] > 20.6 µM

N#CC1(P(=O)(c2ccccc2)c2ccccc2)CC1
inactive: activity change, negative = inhibition [1] 0.213% | activity change, negative = inhibition [2] -2.17% | activity, negative = inhibition [3] 1.75% | Potency [4] > 20.6 µM

CCCc1cc(=O)oc2c(C)c(O)c(CN3CCCCC3)cc12
inactive: activity change, negative = inhibition [1] 6.18% | activity change, negative = inhibition [2] 19.5% | activity, negative = inhibition [3] 10.7% | Potency [4] > 20.6 µM

CC1C[C@@]2(NC(=O)NC2=O)C(C)CN1C (stereo not given in full)
inactive: activity change, negative = inhibition [1] 5.36% | activity change, negative = inhibition [2] -4.32% | activity, negative = inhibition [3] 5.03% | Potency [4] > 20.6 µM

CCN(CC)C(=O)C1CCN(c2ncnc3c2cnn3-c2ccc(C)cc2C)CC1
inactive: activity change, negative = inhibition [1] -10.6% | activity change, negative = inhibition [2] 7.48% | activity, negative = inhibition [3] -7.04% | Potency [4] > 20.6 µM

COc1cccc(OC)c1OCCN1CCN(C(=O)c2ccco2)CC1
inactive: activity change, negative = inhibition [1] 17.1% | activity change, negative = inhibition [2] -6.56% | activity, negative = inhibition [3] 11.8% | Potency [4] > 20.6 µM

O=S(=O)(c1ccccc1)N1CCC(N2CCN(c3ccccc3)CC2)CC1
inactive: activity change, negative = inhibition [1] -9.33% | activity change, negative = inhibition [2] 6.66% | activity, negative = inhibition [3] 5.78% | Potency [4] > 20.6 µM

Cc1nc2sc(C#N)c(N)c2c2c1CCCC2
inactive: activity change, negative = inhibition [1] -15.7% | activity change, negative = inhibition [2] -7.96% | activity, negative = inhibition [3] -6.2% | Potency [4] > 20.6 µM

CC(=O)C1=C(O)C(=O)N(c2cccc(C(=O)O)c2)C1c1ccccc1F (stereo not given)
inactive: activity change, negative = inhibition [1] -4.91% | activity change, negative = inhibition [2] 3.23% | activity, negative = inhibition [3] 10.6% | Potency [4] > 20.6 µM

CCOC(=O)Cn1nc(C)c2ccccc2c1=O
inactive: activity change, negative = inhibition [1] 5.31% | activity change, negative = inhibition [2] 3.38% | activity, negative = inhibition [3] -2.19% | Potency [4] > 20.6 µM

Cc1c(/C(O)=C2/C(=O)C(=O)N(CCN3CCOCC3)C2c2cccnc2)cnn1-c1ccccc1 (stereo not given)
inactive: activity change, negative = inhibition [1] -11.6% | activity change, negative = inhibition [2] -1.03% | activity, negative = inhibition [3] -0.626% | Potency [4] > 20.6 µM

CCOc1ccc(C2C(C(=O)c3ccc(C)o3)=C(O)C(=O)N2CCCN(CC)CC)cc1 (stereo not given)
inactive: activity change, negative = inhibition [1] -5.84% | activity change, negative = inhibition [2] 12.8% | activity, negative = inhibition [3] 6.24% | Potency [4] > 20.6 µM

COc1ccc2[nH]cc(C(=O)CN(C)CCc3ccc(OC)c(OC)c3)c2c1
inactive: activity change, negative = inhibition [1] -10.3% | activity change, negative = inhibition [2] 11.6% | activity, negative = inhibition [3] 6.57% | Potency [4] > 20.6 µM

O=c1[nH]c(CN2CCCCC2)nc2c1C1(CCCCC1)Cc1ccccc1-2
inactive: activity change, negative = inhibition [1] 24.9% | activity change, negative = inhibition [2] 4.2% | activity, negative = inhibition [3] -5.46% | Potency [4] > 20.6 µM

CN(C)CC(O)COc1ccc(C(C)(C)c2ccc(OCC(O)CN(C)C)cc2)cc1 (stereo not given)
inactive: activity change, negative = inhibition [1] -0.00757% | activity change, negative = inhibition [2] 1.57% | activity, negative = inhibition [3] -4.4% | Potency [4] > 20.6 µM

CCCOc1ccccc1C(=O)NCCCC(=O)O
inactive: activity change, negative = inhibition [1] -0.71% | activity change, negative = inhibition [2] -4.04% | activity, negative = inhibition [3] 8.1% | Potency [4] > 20.6 µM

CCC(NC(=O)Nc1nccs1)(C(F)(F)F)C(F)(F)F
inactive: activity change, negative = inhibition [1] -2.44% | activity change, negative = inhibition [2] -12.7% | activity, negative = inhibition [3] -6.36% | Potency [4] > 20.6 µM

COC(=O)c1ccc(=O)n(Cc2ccco2)c1
inactive: activity change, negative = inhibition [1] 4.81% | activity change, negative = inhibition [2] -1.77% | activity, negative = inhibition [3] -2.94% | Potency [4] > 20.6 µM

O=C1C(=O)N(CCN2CCOCC2)C(c2ccccn2)/C1=C(/O)c1ccccc1 (stereo not given)
inactive: activity change, negative = inhibition [1] -4.12% | activity change, negative = inhibition [2] 3.29% | activity, negative = inhibition [3] -1.75% | Potency [4] > 20.6 µM

CCCc1nnc(SCc2ccc(OCC)cc2)n1N
inactive: activity change, negative = inhibition [1] 4.67% | activity change, negative = inhibition [2] 7.42% | activity, negative = inhibition [3] 10.4% | Potency [4] > 20.6 µM

COc1cccc(C2C(C(=O)c3sc(C)nc3C)=C(O)C(=O)N2CCN2CCOCC2)c1OC (stereo not given)
inactive: activity change, negative = inhibition [1] 3.76% | activity change, negative = inhibition [2] 12.8% | activity, negative = inhibition [3] 7.97% | Potency [4] > 20.6 µM

CC1CN(C2CCN(C(=O)COc3ccccc3)CC2)CC(C)O1 (stereo not given)
inactive: activity change, negative = inhibition [1] -6.79% | activity change, negative = inhibition [2] -12.5% | activity, negative = inhibition [3] -1.27% | Potency [4] > 20.6 µM

CCOC(=O)C1(c2nc(N)cs2)COC(=O)C1 (stereo not given)
inactive: activity change, negative = inhibition [1] 6.34% | activity change, negative = inhibition [2] -1.85% | activity, negative = inhibition [3] 2.25% | Potency [4] > 20.6 µM

CC1(C)NC(=O)N(CC(O)Cn2nnc3ccccc32)C1=O (stereo not given)
inactive: activity change, negative = inhibition [1] 5.85% | activity change, negative = inhibition [2] 8.84% | activity, negative = inhibition [3] 6.79% | Potency [4] > 20.6 µM
